Hsp90 Hop PPI = changes Hsp90-Hop TPR2A binding signal, up or down | 71,000 tested, 0.44% active | AlphaScreen TPR2A-His6 binding biotin-Hsp90 C-terminal peptide | Potency, µM (highest dose often 57 µM), inactives show at the top dose activity change, negative = inhibition; active = well fitted curve in either direction with a large enough effect; inconclusive = small, poorly fitted or top-dose-only effect, or another doubt; note: % is set by controls: 0 for no effect and ±100 for the full control effect
ALOX15 inhib = blocks human 15-lipoxygenase activity. P16050. purified 15hLO-1, xylenol orange hydroperoxide absorbance. Potency, µM (highest dose often 57.1 µM), without a hit: at the highest dose activity change, negative = inhibition, most hits filed as inhibitors. 74,000 tested, 1.4% active; note: % is set by controls: 0 for no effect and ±100 for the full control effect; nearly all actives have a fitted effect of over 55% in size
Target sequence (P16050 whole entry, looked up): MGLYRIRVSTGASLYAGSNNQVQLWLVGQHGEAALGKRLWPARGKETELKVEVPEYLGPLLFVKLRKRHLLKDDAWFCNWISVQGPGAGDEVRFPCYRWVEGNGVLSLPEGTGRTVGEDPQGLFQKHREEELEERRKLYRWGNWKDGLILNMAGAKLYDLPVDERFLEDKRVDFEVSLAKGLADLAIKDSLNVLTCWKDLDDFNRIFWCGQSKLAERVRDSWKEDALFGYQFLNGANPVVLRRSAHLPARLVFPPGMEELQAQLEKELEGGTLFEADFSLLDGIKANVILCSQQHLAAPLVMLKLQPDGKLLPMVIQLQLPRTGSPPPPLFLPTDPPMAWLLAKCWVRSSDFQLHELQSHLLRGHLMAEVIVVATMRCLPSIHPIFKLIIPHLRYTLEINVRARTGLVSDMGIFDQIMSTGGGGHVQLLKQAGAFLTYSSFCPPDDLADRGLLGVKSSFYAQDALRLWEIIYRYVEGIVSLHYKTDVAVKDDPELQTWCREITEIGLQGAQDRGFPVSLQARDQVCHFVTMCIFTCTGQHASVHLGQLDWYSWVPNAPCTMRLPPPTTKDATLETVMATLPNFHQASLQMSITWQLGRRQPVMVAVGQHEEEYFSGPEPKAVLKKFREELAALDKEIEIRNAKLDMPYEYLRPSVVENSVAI
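Quantitative HTS in 25 mM Hepes pH 7.5 containing 0.01% Triton X-100: human 15hLO-1 at 40 nM, arachidonic acid at 50 uM, 6 min turnover. Product quantified via ferrous oxidation/xylenol orange, 573:405 nm absorbance ratio.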
Tau fil binding = tau filament binding | recombinant tau filaments, thioflavin S fluorescence, 15 h; filaments grown with octadecylsulfate alongside compound | Potency, µM (top dose mostly 57.1 µM), without a hit: top-dose activity change, negative = inhibition | 71,000 tested, 2% active | AID 596;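 note: % is set by controls: 0 for no effect and ±100 for the full control effect; actives lower thioflavin S fluorescence by blocking filaments or displacing dye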
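Read-out: ThS fluorescence, 450 nm excitation/510 nm emission; lower signal marks blocked filament formation or displaced dye. Tau at 1 uM with 30 uM ODS, 10 uM ThS, 5 mM DTT, 100 mM NaCl, 10 mM HEPES pH 7.4; 15 h, 37 C.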
PK Bst = alters activity of Bacillus stearothermophilus pyruvate kinase | Potency, µM | purified pyruvate kinase, luminescence ATP production; ribose 5-phosphate activator present at AC10 | 51,000 tested, 1.2% active; in the data active = potency below about 11 µM; inconclusive = mostly about 12 µM to 25 µM;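 the screen sought inhibitors and activators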;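 note: scaled between full activation by ribose 5 phosphate and full inhibition by luteolin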
USP2a inh = blocks human ubiquitin-specific protease USP2a | O75604 | USP2a enzymatic assay, qHTS inhibition | Potency, µM (top dose mostly 38.3 µM), inactives show at the highest dose activity change, negative = inhibition, hits mostly inhibitors | 60,000 tested, 0.1% active | AID 927; note: nearly all actives have a fitted effect of over 60% in size
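Coupled readout: USP2-cleaved Ub-PLA2 (20nM final) turns over NBD C6-HPC (20uM final), Ex 460nm/Em 535nm after 2.5 h, time-zero read flagging artifacts. Enzyme (20nM final, pH 8.0 Tris) given 30 min RT with compound first; NEM defines full inhibition.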
GBA activity = modulators of human glucocerebrosidase | P04062 | purified enzyme, resorufin glucoside fluorescence (screen aimed at inhibitors), 20 min | Potency, µM | 48,000 tested, 1.1% active | AID 360; in the data active = potency below about 15 µM; inconclusive = mostly about 16 µM to 33 µM;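 note: the screen sought inhibitors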
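Wild-type enzyme at 0.2 nM final in 50mM citric acid/KH2PO4, 10mM sodium taurocholate, 0.01% tween-20, pH 5.9, with resorufin beta-D-glucopyranoside at 30 uM final. Compounds titrated, 20 min at RT, red fluorescence read; AC50 from titration.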
An asterisk follows results filed as active; i = inactive; ? = inconclusive; . = no result shown; ! = a repeat was not active; [ ] = dose if it differs, or a comment. Shown are actives, neighbours in structure and some others; about 4.6% of the full set was active somewhere. Unless noted, calls come from the whole dose curve; as a rule, active = well fitted curve in the direction sought with a large enough effect; inconclusive = small, poorly fitted or top-dose-only effect, or another doubt; inactive = no such curve, though single readings can be large; an effect the other way counts as inactive or inconclusive. Potency is the fitted concentration of half-maximal effect.

SMILES | Hsp90 Hop PPI | ALOX15 inhib | Tau fil binding | PK Bst | USP2a inh | GBA activity
COc1cc(C2C(C#N)=C(N)Oc3cc(N(C)C)ccc32)cc2c1OCO2 (stereo unspecified) | -10% | 25µM* | 206% | >57 | 6% | >77
Cc1cccc(S(=O)(=O)c2c(N)n(/N=C/c3ccco3)c3nc4ccccc4nc23)c1 | -2% | -21% | -28% | . | 43% | 6.1*
Cc1cc(C)nc(-n2nc(C)cc2NC(=O)c2cc(=O)c3ccccc3o2)n1 | -1% | 0% | -5% | >57 | 1% | >77
O=C(CCN1C(=O)c2ccccc2C1=O)Nc1ccc(F)cc1F | -3% | -11% | -1% | >57 | -5% | >77
Cn1c(CN2CCCC2)nc2cc(NC(=O)c3ccco3)ccc21 | -4% | 17% | -9% | . | -2% | >77
CCOC(=O)N1CCN(c2nc(-c3ccc(Cl)cc3)cs2)CC1 | . | -17% | . | . | . | .
Cc1onc(-c2ccccc2Cl)c1C(=O)Nc1cccc(-c2cn3cccnc3n2)c1 | -8% | 0% | 3% | >57 | 30% | 11*
Cc1cccc(-n2c(SCC(=O)NCc3ccco3)nnc2-c2ccco2)c1 | -5% | -4% | 14% | >57 | 3% | >77
COc1ccc(N2CCN(C(=O)C(Cc3ccccc3)n3cccc3)CC2)cc1 (stereo unspecified) | ? | 25µM* | 13µM* | . | . | .
CC1CC=C2C(C#N)=C(N)C(C#N)(C#N)C(c3cccs3)C2C1 (stereo unspecified) | -5% | ? | i | >57 | . | 11*
N#CCCn1ccc(NC(=O)c2ccc(Cl)cc2)n1 | -2% | -2% | -2% | >57 | 2% | >77
O=C1CC(Nc2ccccc2)C(=O)N1c1ccc(N2CCOCC2)cc1 (stereo unspecified) | 0% | 2% | -12% | >57 | -6% | >77
Cn1c(=O)c2c(nc(NCc3cccnc3)n2Cc2cccc(C(F)(F)F)c2)n(C)c1=O | -6% | -2% | -14% | >57 | 17% | >77
COc1ccccc1-c1nc(NCc2ccccc2)c2ccccc2n1 | -5% | -2% | 4µM* | . | 29% | .
c1coc(-c2nc3ccccc3nc2-c2ccco2)c1 | -8% | 25µM* | 13µM* | . | 20% | >77
O=C1NC(=S)S/C1=C1\Sc2ccccc2N1CCCS(=O)(=O)O | -7% | ? | 48% | 7.7* | -10% | >77
Cc1cc(S(=O)(=O)Nc2ccccc2C)ccc1F | -2% | -4% | -2% | i | 4% | >77
COc1cc(S(=O)(=O)NC2CCCCC2)ccc1Cl | 11% | ? | 16µM* | >57 | -7% | .
COc1ccc(S(=O)(=O)Nc2c(C(=O)O)[nH]c3ccccc23)c(OC)c1 | -7% | -2% | -9% | >57 | 4% | >77
Cc1ccc(/C=c2\sc3nc(-c4ccccc4Br)nn3c2=O)o1 | -2% | -2% | -2% | >57 | 1% | >77
O=C(Nc1ccc2c(c1)OCO2)c1c(F)c(F)c(F)c(F)c1F | 7% | 5% | -11% | >57 | 1% | >77
CCC(C)(C)N1CC(=O)N(Cc2ccccc2)C(c2ccc(OC)cc2)C1=O (stereo unspecified) | -2% | 11% | -6% | >57 | -5% | >77
COC(=O)c1ccccc1NC(=O)CN1CCC(n2nnc3cc(F)ccc32)CC1 | -1% | -4% | -4% | >57 | 26% | >77
OC1CC2CC[C@H](C1)N2CCCN1c2ccccc2Sc2ccc(Cl)cc21 (stereo partly specified) | 0%[11 µM] | -1%[11.4 µM] | -17%[11.4 µM] | . | . | .
O=C1Nc2cccnc2Sc2ccccc21 | -2% | 16µM* | -4% | >57 | -3% | >77
SMILES | Hsp90 Hop PPI | ALOX15 inhib | Tau fil binding | PK Bst | USP2a inh | GBA activity
Cc1ccc(N=Nc2ccc(N)cc2C)c(S(N)(=O)=O)c1 | -9%[11 µM] | 3%[11.4 µM] | 4µM* | . | . | .
CCCOc1ccc2oc(=O)c3c(c2c1)CCCN3C(=O)CN1CCCC(C(=O)OCC)C1 (stereo unspecified) | -3% | -4% | -2% | >57 | 22% | >77
Cn1c(CCNC(=O)c2ccco2)nc2cc(NS(=O)(=O)c3ccc(Cl)cc3)ccc21 | -6% | -2% | 5% | >57 | 48% | ?
CCOC(=O)N1CCN(C(=O)C2CC(c3ccccc3OC)=NO2)CC1 (stereo unspecified) | 2% | 1% | -1% | >57 | 6% | >77
Cc1cccc(Nc2n[nH]c(=S)s2)c1C | -9% | 10µM* | 4% | >57 | 5% | ?
CC1=C/C(=C\c2ccc3c(c2)OCO3)C(=O)S1 | -13% | ? | 25µM* | >57 | 16% | >77
Cn1c(=O)n(CCc2ccccc2)c(=O)c2c1nc1n2CCCN1Cc1ccccc1 | -3% | ? | -13% | >57 | 12% | i
COc1ccc(NC(=O)C2CSC3c4ccccc4C(=O)N23)cc1 (stereo unspecified) | . | . | . | 11* | . | .
Cc1ccc(-n2nnnc2SCC(=O)NCCC2=CCCCC2)c(C)c1 | 11% | 32µM* | -6% | >57 | 5% | >77
O=C(Cn1c(NCCO)nc2ccccc21)c1ccccc1 | . | -1% | . | . | . | .
CN(C)c1ccc(-c2cncnc2Nc2ccc(F)cc2)cc1 | -17% | 2.5µM* | -10% | . | 39% | .
CN[C@@H]1[C@H](O)[C@H](NC)[C@@H]2O[C@]3(O)C(=O)C[C@@H](C)O[C@H]3O[C@@H]2[C@H]1O | ? | . | 40µM* | . | . | .
O=C(Nc1ccc(N2CCCC2)c(Cl)c1)c1ccc(Br)o1 | ? | -18%[11.4 µM] | 4µM* | . | -6%[7.66 µM] | .
CC1(C)CC(=O)c2cc(C(=O)NC3CCSC3=O)c(=O)n(-c3ccccc3)c2C1 (stereo unspecified) | -6% | 7% | 0% | >57 | 5% | >77
Cc1ccc(C(=O)/C=C/Nc2ccccc2C(N)=O)o1 | -2% | -4% | 40% | 6.1* | -8% | >77
Cc1nn(-c2nc3ccccc3s2)c(C)c1Oc1ccccc1O | -3% | 16µM* | 128% | . | 14% | .
CC1(C(=O)CSc2nc3ccccc3s2)CCC(=O)O1 (stereo unspecified) | . | . | . | 10* | . | .
CC(=O)OCCC(C)CCC=C(C)C (stereo unspecified) | . | 10µM* | . | . | -6% | .
CCC1c2ccc(C)n2CCN1C(=O)Nc1ccccc1OC (stereo unspecified) | -8% | 3.2µM* | 207% | . | 22% | >77
CCOc1ccccc1C(=O)Nc1cc(Cl)ccc1O | 3% | 10µM* | 112% | >57 | 13µM* | .
CCOC(=O)C1=C(c2ccccc2)NC(SCC(=O)NC2CCCCC2)=C(C#N)C1c1ccco1 (stereo unspecified) | -5% | -22% | 16% | >57 | 33% | 7.7*
COc1ccc2[nH]c3c(=O)n(CCCCC(=O)N4CCC(C(N)=O)CC4)c(=S)[nH]c3c2c1 | -3% | -25% | 17% | . | 11% | >77
COc1ccc(-c2cc3c(=O)n(CC(=O)NC4CCN(Cc5ccccc5)CC4)ncn3n2)cc1 | 3% | 10% | -5% | >11 | -3% | >77
Cc1ccc(-c2cn3nc(C)c(C)nc3n2)cc1 | -2% | 1% | 365% | 5.5* | 9% | >77
COCCn1c(=O)c(-c2cccc(C#N)c2)nc2cnc(Oc3ccccc3)nc21 | -2% | -9% | ? | . | 32% | .
CC(=O)OC/C=C(\C)CCC=C(C)C | 1% | ? | 10% | . | . | .
O=C(c1ccco1)[C@@H]1[C@@H]2C(=O)N(c3ccc(Br)cc3)C(=O)[C@@H]2C2c3ccccc3C=CN21 (stereo partly specified) | -17% | -8% | 59% | 7.2* | 34% | >77

Assay outcomes as filed in PubChem.
